Screening results as filed in PubChem BioAssay.
DRD3 antagonist: antagonists of human D3 dopamine receptor; D3R cells, DiscoveRx beta-arrestin luminescence, antagonist mode; active compounds read low; P35462; max response, negative = inhibition, %; AID 652054; 2.5% of 360,000 active; in the data active = max response below about -50%; inconclusive = no clear call, values can overlap the other calls; note: % is set by controls: 0 for no effect and ±100 for the full control effect
Target sequence (P35462 whole entry, looked up): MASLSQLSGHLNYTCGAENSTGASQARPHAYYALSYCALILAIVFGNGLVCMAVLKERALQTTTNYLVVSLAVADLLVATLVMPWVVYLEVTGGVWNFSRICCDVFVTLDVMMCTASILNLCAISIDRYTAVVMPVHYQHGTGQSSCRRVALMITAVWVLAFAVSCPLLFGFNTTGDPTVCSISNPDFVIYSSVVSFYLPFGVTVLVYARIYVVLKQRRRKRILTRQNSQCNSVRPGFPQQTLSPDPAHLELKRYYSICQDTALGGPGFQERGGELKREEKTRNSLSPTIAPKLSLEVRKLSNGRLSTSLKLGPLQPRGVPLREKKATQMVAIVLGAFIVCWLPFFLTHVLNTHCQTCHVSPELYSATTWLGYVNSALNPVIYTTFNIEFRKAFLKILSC
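Cells plated overnight at 1500 cells/well, then exposed to library compounds with dopamine controls for 90 minutes at 37 degrees C. DiscoveRx reagent added for 30–60 minutes at room temperature; luminescence read, quantitative HTS format.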
Glioma ERSR ind: induces the endoplasmic reticulum stress response in human glioma cells; U87-MG GRP78 promoter luciferase reporter, 16 h; 0.02% of 420,000 active; Potency, µM, for inactives: at the highest dose activation, hits mostly activators; note: potency is the fitted concentration of half-maximal effect; series mostly up to about 76 µM; % of control where 0% means no effect; nearly all actives have a fitted effect of over 35% in size
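ERSR induction read as luciferase luminescence (Bright-Glo, 10 min at room temperature) in stably transfected human U87-MG glioma cells exposed to compounds for 16 h, using GRP78 as sensor.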
Nrf2 activator: activates Nrf2 signaling. 0.31% of 410,000 active. AID 624171. Potency, µM (titrated, usually from 46.1 µM), without a hit: at the top dose activation, actives largely listed as activators. AREc32 ARE-luciferase reporter (MCF7-derived line), luminescence, 24 h; note: potency is the fitted concentration of half-maximal effect; % of control where 0% means no effect; nearly all actives have a fitted effect of over 65% in size
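AREc32 cells carrying an ARE-driven firefly luciferase, 1000 cells/well in OPTI-MEM with 5% FBS, dosed after overnight attachment and incubated 24 hr at 37 deg C. Steady-Glo luminescence read after 30 min at RT.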
D3 ag: D3 dopamine receptor (human) agonism; AID 652048; max activation, %; 0.58% of 410,000 active; P35462; D3R DiscoveRx beta-arrestin cells, luminescence, 90 min; in the data active = max activation above about 30%; note: 0% is about no effect
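Cells at 1500/well, incubated overnight, then treated with pinned compounds (dopamine as control) for 90 min at 37 degrees C. DiscoveRx reagent added for 30 - 60 minutes at room temperature; luminescence read.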
Starred values were filed as active, the others as inactive; ? = inconclusive; / = not tested or not shown. Shown are actives, neighbours in structure and some others; about 3% of the full set was active somewhere. Unless noted, calls come from the whole dose curve; as a rule, active = well fitted curve in the direction sought with a large enough effect; inconclusive = small, poorly fitted or top-dose-only effect, or another doubt; inactive = no such curve, though single readings can be large; an effect the other way counts as inactive or inconclusive.

SMILES | DRD3 antagonist | Glioma ERSR ind | Nrf2 activator | D3 ag
CN1[C@@H](CC(=O)c2ccccc2)CCC[C@H]1C[C@H](O)c1ccccc1 | -75* | -5% | 1% | -91
O=C(c1ccc([N+](=O)[O-])cc1Cl)N1CCN(Cc2ccccc2)CC1 | 41 | -7% | 0% | -6
O=C(NCCN1CCC(n2c(=O)[nH]c3ccccc32)CC1)c1ccc(Cl)cc1Cl | -92* | / | 6% | -15
COc1ccc(N=Nc2ccc(O)c3ncccc23)cc1 | -76* | 0% | ? | -23
COc1cccc(CNc2nc3ccccc3n2CCN2CCCCC2)c1 | ? | -4% | 2% | -42
O=C(COC(=O)c1c2c(nc3ccccc13)/C(=C\c1cccs1)CCC2)Nc1ccccc1 | 43 | -4% | 2% | 38*
c1ccc2sc(-c3cc4c(c(OC5CCOC5)c3)OCCN(Cc3cccn3-c3nccs3)C4)nc2c1 (configuration not stated) | / | -3% | / | /
CC(C)NS(=O)(=O)c1ccc(NC(=O)C(C)Oc2ccc(C(=O)c3ccccc3)cc2)cc1 (configuration not stated) | -54* | ? | 7% | -13
CS(=O)(=O)N1CCc2cc(C(=O)Nc3ccc(Cl)cc3)ccc21 | ? | 2% | 0% | 94*
CS(=O)(=O)c1ccc(NCCN2CCOCC2)c([N+](=O)[O-])c1 | 1 | -5% | -1% | -1
Cc1nc2cc(NC(=O)[C@@H]3C[C@@H](Sc4ccccn4)CN3C3CCCCCC3)ccc2s1 | / | -5% | / | /
COc1ccccc1C1CCN(Cc2ccc(Cl)cc2Cl)CC1 | -96* | 0% | -1% | -18
COc1ccccc1N1CCN(CC(C)N(C(=O)C2CCCCC2)c2ccccn2)CC1 (configuration not stated) | -70* | -1% | 2% | -36
COc1ccc(C(=O)CCN2CCc3cc(OC)c(OC)cc3C2)cc1 | -59* | -18% | -2% | -19
O=[N+]([O-])c1ccc(O)c2ncccc12 | -68* | -7% | -2% | -30
CC(C)c1ccc(NC(=O)NC2CC3CCC(C2)N3Cc2cccs2)cc1 (configuration not stated) | ? | -1% | -1% | -19
Cc1cc(N/N=C/c2ccc(O)cc2O)nc(-n2nc(C)cc2C)n1 | -122* | -4% | 21% | -28
CC(=O)c1cc(NC(=O)c2ccccc2)c(=O)oc1C | 3 | 4% | 13µM* | -2
CC[C@]12c3[nH]c4cc(-c5ccco5)ccc4c3CCN1C(=O)[C@@H](CC(=O)NCCCOC)C[C@@H]2C(=O)N1CCN(C(=O)c2ccco2)CC1 | 0 | -2% | 4% | 43*
CCO[C@@H]1OC(C(=O)NC2CC2)=C[C@H](c2c[nH]c3ccccc23)[C@H]1CCCO | -65* | -1% | -1% | 4
CCn1c(-c2ccc(-c3ccccc3)cc2)c[nH]c1=S | -12 | 2% | 5% | -3
CN1CCN(C(=O)C23CCC(C)(c4nc5ccccc5nc42)C3(C)C)CC1 (configuration not stated) | -51* | -2% | 1% | -8
CC(C)(C)CC(C)(C)N=C1Nc2ccc(Cl)cc2N[C@]12C[C@H]1CCCC(=O)N3CC[C@@H](C2)[C@@H]13 | / | 4% | / | /
CC(=O)Nc1ccccc1 | 31 | -1% | 0% | 16
CCN(CC)CCSC(=O)C(c1ccccc1)c1ccccc1 | / | -5% | / | -27
c1ccc2c(NC3CCCC3)nnc(NC3CCCC3)c2c1 | -71* | -5% | 2% | 1
O=C(Nc1ccc([N+](=O)[O-])cc1Cl)c1ccccc1O | / | -6% | / | /
CCCc1cc(C(=O)Nc2nccs2)cs1 | -51* | 2% | 12% | -6
O=[N+]([O-])c1ccccc1C1Nc2cccc3cccc(c23)N1 | -104* | -3% | ? | -20
CCOC(=O)C(C)NC(=O)C1CCN(c2ncnc3c2nc2n3CCCCC2)CC1 (configuration not stated) | / | ? | -1% | -4
